Measurements as given in PubChem BioAssay (NCATS).
Inconclusive results are not listed. Calls of active or inactive are those of the source. Calls follow the shape of the dose curve; as a rule, active = well fitted curve in the direction sought with a large enough effect; inconclusive = small, poorly fitted or top-dose-only effect, or another doubt; inactive = no such curve, though single readings can be large; an effect the other way counts as inactive or inconclusive.

How the values were obtained:
[1] = biological target: Cellular tumor antigen p53 (Homo sapiens) (UniProt P04637); test: Primary qHTS for small molecule compounds that upregulate eGFP-tagged delta133p53alpha (in N-terminal) cells. (AID 2060322); conditions: NCI-H358 eGFP-delta133p53alpha fluorescence, 24 h; activation: stronger effect = higher value; also: nearly all actives have a fitted effect of over 75% in size; also: potency is read from the fitted curve at half-maximal effect;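 as to activation: cells pre-induced with doxycycline then dosed without doxycycline; series mostly up to about 56 µM; 0% = DMSO vehicle and 100% = reference activator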
Sequence of Cellular tumor antigen p53 (Homo sapiens) (P04637 whole entry, looked up): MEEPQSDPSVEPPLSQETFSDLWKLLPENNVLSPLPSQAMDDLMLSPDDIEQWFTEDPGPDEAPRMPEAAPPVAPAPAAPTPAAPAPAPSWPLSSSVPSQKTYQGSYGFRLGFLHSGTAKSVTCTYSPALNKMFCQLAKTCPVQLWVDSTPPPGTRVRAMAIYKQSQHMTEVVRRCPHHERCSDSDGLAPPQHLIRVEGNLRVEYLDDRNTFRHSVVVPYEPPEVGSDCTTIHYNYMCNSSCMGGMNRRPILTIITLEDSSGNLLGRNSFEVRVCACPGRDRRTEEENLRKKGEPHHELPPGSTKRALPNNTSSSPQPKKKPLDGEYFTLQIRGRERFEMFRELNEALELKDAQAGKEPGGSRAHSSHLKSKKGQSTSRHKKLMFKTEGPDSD
Outline: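 NCI-H358 cells pre-induced 24 h with 10 ng/ml doxycycline for eGFP-delta133p53alpha, plated dox-free and exposed 24 h at 37C to titrated compounds. Fixed, Hoechst-stained; gated GFP peak intensity by laser scanning cytometry, normalized to DMSO (0%) and 57.5 uM 5-azacytidine (100%).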

[2] = BET inhibitor-based combinations targeting novel dependencies in MECOM-rearranged (r) AML: SET-2 cell line (AID 2202231); conditions: SET-2 AML cells viability, CellTiter-Glo luminescence, 48 h; viability: stronger effect = lower value, concentration not given here; also: nearly all actives have a fitted effect of over 35% in size; also: potency is read from the fitted curve at half-maximal effect;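 as to viability: plate controls were DMSO treated cells for no effect and wells without cells for full effect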
Outline: (§1)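 Each compound was tested at eleven concentrations on cells seeded at 500/well. After two days' incubation, ATP-based luminescence reported viability; responses relative to DMSO and blank wells yielded AUC and cell-line-centred Z-AUC.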

[3] = BET inhibitor-based combinations targeting novel dependencies in MECOM-rearranged (r) AML: OCI-AML3 cell line (AID 2202232); conditions: Potency: OCI-AML3 viability; also: nearly all actives have a fitted effect of over 35% in size; also: potency is read from the fitted curve at half-maximal effect
Outline: as §1

[4] = BET inhibitor-based combinations targeting novel dependencies in MECOM-rearranged (r) AML: MV-4-11 cell line (AID 2202233); also: nearly all actives have a fitted effect of over 45% in size; also: potency is read from the fitted curve at half-maximal effect
Outline: (§2)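 First, 500 cells per well were seeded; next, drugs were pinned as 11-point doses; then plates sat 48 hr in the incubator; finally CellTiter-Glo was added and luminescence read, with AUC and Z-AUC computed.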

[5] = BET inhibitor-based combinations targeting novel dependencies in MECOM-rearranged (r) AML: HNT-34 cell line (AID 2202234); also: nearly all actives have a fitted effect of over 35% in size; also: potency is read from the fitted curve at half-maximal effect
Outline: as §2

[6] = BET inhibitor-based combinations targeting novel dependencies in MECOM-rearranged (r) AML: UCSD-AML1 cell line (AID 2202235); also: nearly all actives have a fitted effect of over 40% in size; also: potency is read from the fitted curve at half-maximal effect
Outline: as §2

[7] = BET inhibitor-based combinations targeting novel dependencies in MECOM-rearranged (r) AML: AML-191 cell line (AID 2202236; also: nearly all actives have a fitted effect of over 35% in size; also: potency is read from the fitted curve at half-maximal effect)
Outline: as §1

[8] = BET inhibitor-based combinations targeting novel dependencies in MECOM-rearranged (r) AML: AML-194 cell line (AID 2202237; also: potency is read from the fitted curve at half-maximal effect; nearly all actives have a fitted effect of over 40% in size)
Outline: as §1

[9] = biological target: Retinaldehyde dehydrogenase 3 (Homo sapiens) (UniProt P47895); test: qHTS for Inhibitors of the Aldehyde Dehydrogenase Family (ALDH1A3) Primary screen (AID 2061315);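 also: plate controls were DMSO vehicle for no effect and reference inhibitor for full effect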

C[C@H]1COC2=C1C(=O)C(=O)c1c2ccc2c1CCCC2(C)C
active: Potency [2] 20.9 µM | Potency [3] 20.9 µM | Potency [4] 13.2 µM
inactive: activation [1] -1.94%

CCN1CCN(CC(=O)Nc2ccc(-c3cccc4c(=O)cc(N5CCOCC5)oc34)c3sc4ccccc4c23)CC1
inactive: activation [1] -18.4%
active: Potency [2] 8.11 µM | Potency [3] 2.57 µM | Potency [4] 1.44 µM | Potency [5] 5.74 µM | Potency [6] 2.57 µM | Potency [7] 5.74 µM | Potency [8] 3.23 µM

CCN1CCN(C(=O)N[C@@H](C(=O)N[C@@H]2C(=O)N3C(C(=O)O)=C(CSc4nnnn4C)CS[C@H]23)c2ccc(O)cc2)C(=O)C1=O
inactive: activation [1] -7.34% | viability [2] 99.4% | Potency [3] | Potency [4] | Potency [5] | Potency [6] | Potency [7]

Oc1cc(-c2nc(-c3ccccc3)[nH]c2-c2ccncc2)ccc1Cl
active: Potency [3] 4.17 µM | Potency [4] 14.8 µM | Potency [5] 7.42 µM
inactive: activation [1] 22.4% | Potency [9]

CCOc1cc(C(C)(C)C)ccc1C1=N[C@@](C)(c2ccc(Cl)cc2)[C@@](C)(c2ccc(Cl)cc2)N1C(=O)N1CCN(CC(=O)N2CCOCC2)CC1
active: Potency [3] 11.5 µM | Potency [4] 1.63 µM | Potency [6] 4.09 µM | Potency [7] 7.28 µM | Potency [8] 9.17 µM
inactive: activation [1] 35.5% | Potency [9]

Cc1cc(Nc2nc(N[C@@H](C)c3ccc(F)cc3)c(C#N)cc2F)n[nH]1
inactive: Potency [9]
active: Potency [1] 16.9 µM | Potency [3] 0.525 µM | Potency [4] 0.662 µM | Potency [6] 0.525 µM | Potency [7] 0.105 µM | Potency [8] 0.166 µM

CC(C)C[C@@H](C(=O)N[C@H](C(=O)OC1CCCC1)c1ccccc1)[C@H](O)C(=O)NO
inactive: activation [1] 10.8%
active: Potency [2] 14.8 µM | Potency [3] 13.2 µM | Potency [4] 3.32 µM | Potency [5] 18.6 µM | Potency [6] 20.9 µM | Potency [7] 20.9 µM

O=C(NOCC(O)CO)c1cc(Br)c(F)c(F)c1Nc1ccc(I)cc1F (configuration not stated)
inactive: activation [1] 6.51% | viability [2] 95.8%
active: Potency [3] 0.0166 µM | Potency [4] 0.209 µM | Potency [5] 1.05 µM

O=C1[C@H](Cc2ccc(O)cc2)N2C(=O)CCN(C(=O)NCc3ccccc3)[C@H]2CN1Cc1cccc2ccccc12
inactive: activation [1] 18.1%
active: Potency [2] 11.8 µM | Potency [3] 9.34 µM | Potency [4] 9.34 µM | Potency [5] 5.25 µM

O=C(O)c1cc(O)c2c(c1)C(=O)c1cccc(O)c1C2=O
active: Potency [3] 5.9 µM
inactive: activation [1] -15.1% | viability [2] 115% | Potency [4] | Potency [5] | Potency [6] | Potency [7]
